# Screening results as filed in PubChem BioAssay.
# Shown are actives, neighbours in structure and some others; about 1.2% of the full set was active somewhere.
# RGS7-Gao reg: regulators of human RGS7-Galphao interaction. binding response (% of control), % at 10 µM. actives 0.35% (n = 220,000). P09471. Multiplexed bead flow cytometry, RGS7-Galphao binding; actives lie on both sides; in the data active means binding response below about 49% or above about 150%; inconclusive means no clear call, values can overlap the other calls; inactive means in between;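 further: fluorescent Galphao held in activated GDP-AlF4 state binding bead-coupled RGS7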
# Target sequence (P09471 whole entry, looked up): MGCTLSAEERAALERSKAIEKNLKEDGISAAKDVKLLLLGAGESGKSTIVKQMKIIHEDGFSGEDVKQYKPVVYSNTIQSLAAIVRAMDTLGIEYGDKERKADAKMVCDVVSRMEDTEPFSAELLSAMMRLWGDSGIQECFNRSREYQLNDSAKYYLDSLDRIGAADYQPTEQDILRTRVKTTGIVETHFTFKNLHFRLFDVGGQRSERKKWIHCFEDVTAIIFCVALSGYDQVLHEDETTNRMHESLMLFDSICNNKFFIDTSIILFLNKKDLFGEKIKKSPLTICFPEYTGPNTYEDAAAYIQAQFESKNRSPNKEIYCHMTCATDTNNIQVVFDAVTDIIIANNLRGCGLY
# Avidin bead fluor: avidin bead compound fluorescence profile. Avidin beads, compound fluorescence 488/530 nm, flow cytometry; hits give high values. fluorescence (KMESF) at 10 µM. actives 0.38% (n = 220,000). AID 1775; in the data active means fluorescence above about 47
# GSH bead fluor: GSH bead compound fluorescence profile | actives 0.25% (n = 190,000) | fluorescence (KMESF) at 10 µM | GSH beads flow cytometry, compound fluorescence 488/530 nm; hits give high values; in the data active means fluorescence above about 89;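 further: glutathione beads carrying GST-tagged Bcl family fusion proteins plus one bare bead set; values are compound well signal with DMSO vehicle wells as background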
# RGS8-Gao: regulators of human RGS8-Galphao interaction; actives 0.34% (n = 220,000); AID 1423; response (percent of control binding), % at 10 µM; multiplexed bead flow cytometry, RGS8-Galphao binding; actives lie on both sides; in the data active means response below about 60% or above about 140%; inactive means in between;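 further: Galphao activated as the GDP aluminium fluoride complex binding bead-coupled RGS8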
# RGS4-Gao reg: modulates binding of RGS4 to human Galphao | actives 0.33% (n = 220,000) | Multiplexed bead flow cytometry; actives lie on both sides | P09471 | binding response (% of control), % at 10 µM; in the data active means binding response below about 49% or above about 150%; inactive means in between;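 further: fluorescent Galphao activated with aluminum fluoride binding bead-coupled RGS4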
# RGS16-Gao HTS: modulates binding between human RGS16 and Galphao; binding response (% of control), % at 10 µM; O15492+P09471; bead-based flow cytometry RGS16-Galphao binding, fluorescence; actives lie on both sides; actives 0.38% (n = 220,000);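 further: Galphao activated by GDP with aluminum fluoride before binding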
# RGS-Gao: RGS4-Galphao interaction regulator (human) | shares compounds with RGS16-Gao HTS | multiplexed bead flow cytometry, RGS–Galpha-o binding | RGS4–Galpha-o binding response, % at 10 µM | actives 99% (n = 1,600);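 further: fluorescently labeled Galpha-o bound to GDP with aluminium fluoride binding biotinylated RGS beads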
# Biotin-avidin: biotin-avidin bead binding disruption counter-screen | streptavidin beads, fluorescein-biotin binding, flow cytometry | inhibition, % at 10 µM | 1,700 tested, under 10 active | shares compounds with RGS16-Gao HTS;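 active means inhibition above 50%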;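 further: median green fluorescence of gated singlet beads compared with DMSO control wells; 0% = DMSO wells and 100% = complete loss of bead fluorescence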
# RGS8-Gao confirm: confirmation of regulators of human RGS8-Galphao interaction; shares compounds with RGS16-Gao HTS; bead-based flow cytometry RGS8-Galphao binding, fluorescence; actives lie on both sides; binding response (% of control), % at 10 µM; actives 3% (n = 1,700); in the data active means binding response below about 72% or above about 130%; inactive means in between;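 further: Galphao activated as GDP AlF4 complex before binding bead RGS8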
# RGS7-Gao single: confirmation of regulators of human RGS7-Galphao interaction | shares compounds with RGS16-Gao HTS | bead-based flow cytometry RGS7-Galphao binding; actives lie on both sides | response (percent of control binding), % at 10 µM | actives 7.8% (n = 1,700) | AID 1837; in the data active means response below about 75% or above about 130%; inactive means in between;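 further: fluorescent Galphao activated with GDP and aluminum fluoride binding bead-coupled RGS7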
# RGS16-Gao single: RGS16-Galphao interaction regulation, single point confirmation. response (% of control binding), % at 10 µM. AID 1838. actives 4% (n = 1,700). shares compounds with RGS16-Gao HTS. bead-based flow cytometry, RGS16-Galphao binding; actives lie on both sides; in the data active means response below about 74% or above about 130%; inactive means in between;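 further: Galphao activated as the GDP aluminium fluoride complex binding bead-coupled RGS16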
# RGS4-Gao confirm: RGS4-Galphao interaction regulation, single point confirmation; shares compounds with RGS16-Gao HTS; RGS4-Galphao binding, multiplexed bead flow cytometry; actives lie on both sides; binding response (% of control), % at 10 µM; actives 4% (n = 1,700); in the data active means binding response below about 74% or above about 130%; inactive means in between
# RGS19-Gao conf: RGS19-Galphao interaction regulation, single point confirmation; shares compounds with RGS16-Gao HTS; bead-based flow cytometry RGS19-Galphao binding; actives lie on both sides; response (percent of control binding), % at 10 µM; actives 5% (n = 1,700); in the data active means response below about 50% or above about 160%; inactive means in between;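 further: 100% = no compound control and 0% = blank background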
# Target sequence (P09471 whole entry, looked up): as above
# Target sequence (P49795 whole entry, looked up): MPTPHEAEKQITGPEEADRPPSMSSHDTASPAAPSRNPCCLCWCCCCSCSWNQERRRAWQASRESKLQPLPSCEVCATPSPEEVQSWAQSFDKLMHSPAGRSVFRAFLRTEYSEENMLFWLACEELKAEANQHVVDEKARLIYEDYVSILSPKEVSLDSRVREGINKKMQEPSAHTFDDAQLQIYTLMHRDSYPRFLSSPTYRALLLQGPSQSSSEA
# Starred values were filed as active, the others as inactive; i = inactive; ? = inconclusive; · = no result given; + = active, no number; [ ] = another dose, or the depositor's remark. Unless noted, how the calls were made is not given here.
SMILES,RGS7-Gao reg,Avidin bead fluor,GSH bead fluor,RGS8-Gao,RGS4-Gao reg,RGS16-Gao HTS,RGS-Gao,Biotin-avidin,RGS8-Gao confirm,RGS7-Gao single,RGS16-Gao single,RGS4-Gao confirm,RGS19-Gao conf
c1ccc(-c2csc3ncnc(NCc4ccccn4)c23)cc1,?,6,·,128,153*[activator],147,·,-1,102,102,100,103,91
COc1ccccc1-c1cc(C(F)(F)F)nc(S(=O)(=O)CCCC(=O)NC(C)C)n1,102,19,5,100,90,95,·,·,·,·,·,·,·
O=C(Cc1cccs1)N1CCN(c2ccc([N+](=O)[O-])cc2)CC1,94,10,9,95,97,96,·,·,·,·,·,·,·
Cc1ccc(C)c(NC(=S)c2ccc3ccccc3n2)c1,8.0*,-5,12,15*,19*,2.2*,·,0,100,82,96,86,80
N#Cc1ccc(COn2nnc3ccccc32)cc1,?,9,13,99,98,98,·,·,·,·,·,·,·
CC(C)COc1ccc2[nH]c3c(c2c1)CCCC3=O,103,12,9,121,118,336*[activator],118*,0,105,105,103,101,97
C/C(=N/NC(=O)c1cc(-c2ccc(Br)s2)[nH]n1)c1ccco1,104,10,32,106,104,114,·,·,·,·,·,·,·
COCCn1c(SCC(=O)Nc2nnc(C)s2)nnc1-c1ccncc1,·,·,17,·,·,·,·,0,96,101,96,104,105
CC1=C(C#N)C(=O)NC(=O)/C1=C/c1ccc(-c2ccc(S(N)(=O)=O)cc2)o1,?,11,10,93,103,97,·,·,·,·,·,·,·
O=C1CCC(=O)N1CCSC(=S)N1CCSCC1,?,4,·,101,106,105,·,·,·,·,·,·,·
CCOC(=O)/C(C#N)=C/Nc1cc(OC)ccc1OC,107,4,9,106,103,120,·,·,·,·,·,·,·
OC[C@@H]1CCCN1Cc1cn(-c2ccccc2)nc1-c1ccc2c(c1)OCO2,104,4,17,102,104,97,·,·,·,·,·,·,·
CCOC(=O)Cn1nc(C)c(NC(=O)COc2ccc(C)c(C)c2)c1C,?,8,·,100,94,97,·,·,·,·,·,·,·
CCO[C@@H]1OC(C(=O)N2CCN(Cc3ccc4c(c3)OCO4)CC2)=C[C@H](c2cn(C(C)=O)c3ccccc23)[C@H]1CCCO,167*[activator],7,19,107,137,123,137*,-1,105,104,109,105,111
COc1ccc(-n2c(C)c([N+](=O)[O-])c3ccc(O)c(CN4CCCCC4)c32)cc1,79,8,10,92,25*,-307,·,0,101,108,100,103,84
Cc1c(N=Nc2c(-c3ccc([N+](=O)[O-])cc3)[nH]n(C(N)=S)c2=O)cccc1[N+](=O)[O-],99,20,8,102,101,105,·,·,·,·,·,·,·
CC12CCC(C(=O)Nc3ccc(Cl)cc3)([C@H](Br)C1=O)C2(C)C (some centres not stated),·,·,·,·,·,·,·,0,101,107,103,100,105
CN(C)CCNC(=O)c1ccc2c(c1)N(Cc1ccc(F)cc1)CCS2,62,0,23,60*,44*,7,·,1,101,96,98,101,86
COCCCNC(CC(=O)Nc1ccc(OC)cc1OC)C(=O)O (configuration not stated),·,·,55,·,·,·,·,1,104,107,106,103,96
NC(N)=N/N=C/c1ccc(Br)cc1,101,11,14,104,99,100,·,·,·,·,·,·,·
Cc1ccc(N(C(=O)Nc2ccccc2)C2=NCCC2)cc1,?,1,·,72,44*,54,·,-1,98,47*,80,57*,84
CCOC(=O)COc1nc(-c2ccc(Cl)cc2)cc(-c2ccco2)c1C#N,?,82*,·,110,177*[activator],155,·,0,100,98,100,100,93
CC[N+]1(CC)CC2=Cc3c(ccc4ccccc34)C(C)C2C1 (configuration not stated),?,7,·,101,95,98,·,·,·,·,·,·,·
Cc1cc(NC(=O)CSc2nnc3c4c(C)c(C)sc4ncn23)no1,188*[activator],111*,29,100,114,103,114*,0,105,103,104,102,95
Nc1nc2nc(-c3cccs3)cc(C(F)(F)F)n2n1,?,9,11,101,100,98,·,·,·,·,·,·,·
SMILES,RGS7-Gao reg,Avidin bead fluor,GSH bead fluor,RGS8-Gao,RGS4-Gao reg,RGS16-Gao HTS,RGS-Gao,Biotin-avidin,RGS8-Gao confirm,RGS7-Gao single,RGS16-Gao single,RGS4-Gao confirm,RGS19-Gao conf
C/C(=N/NC(=O)CNc1ccc(C)cc1)c1ccc(Cl)cc1,·,·,18,·,·,·,·,3,102,106,100,100,107
C=CCN=C(NC#N)SCC(=O)NC(C)(C)C,45*,5,13,61,-28*,i,·,1,102,100,106,98,105
Cc1ccc(-c2nn(-c3ccccc3)cc2/C=C2\SC(=S)N(CC(=O)O)C2=O)cc1,?,8,·,99,95,49,·,·,·,·,·,·,·
Cc1cccc(N2CCN(C(=O)Cn3sc4nc(C)cc(C)c4c3=O)CC2C)c1 (configuration not stated),104,3,16,72,94,22*,94*,2,63*,121,12*,99,2.5*
Cc1nc(NCCN2CCOCC2)c2nnn(Cc3ccccc3Cl)c2n1,100,8,46,103,101,93,·,·,·,·,·,·,·
O=C(CSc1nnc2n1CCCN2)c1ccc(Cl)cc1,-278*,-5,11,-19*,+[activator],88,·,2,100,104,102,105,100
